108 compounds from ChEMBL document CHEMBL4513216, “Probing the Open Global Health Chemical Diversity Library for Multistage-Active Starting Points for Next-Generation Antimalarials” (ACS Infect Dis, 2020) can be followed below.

Structures are written as SMILES. Among all 68,000 compounds or so, about 2,700 (4%) showed an effect of 50% or more. What follows is part of a selection rich in strong results, with near analogues and random picks from the rest.

The assay concerns Plasmodium berghei. Briefly: Screen against P. berghei liver stage (PbLuc), transformed with Luciferase, at 2uM. The class given is functional, HepG2. The conditions noted are these: tested at 2 uM.
Consider `CN1CCC(NC(=O)Nc2cnn(-c3ccccc3Cl)c2)C1=O` (stereo not drawn), for which the INHIBITION is recorded as 15.75%. The value for `N[C@@H]1c2ccccc2C2(CCN(c3ncccc3C(F)(F)F)CC2)[C@H]1O` was -7.99%; that for `CCN(CC)CC1CN(Cc2ccc(C)s2)Cc2nccn2C1` (stereo not drawn) was -0.18%; that for `CC1(CCNC(=O)NCc2ccsc2)OCCO1` was 57.23%.

In the case of `CC(C1CC1)N(C)C(=O)CCn1cccn1` (stereo not drawn), the INHIBITION is reported as 31.51%.

As for `O=C(NCC1CCCOC1)c1ccc(-c2cccs2)[nH]c1=O` (stereo not drawn), the INHIBITION is given as 38.67%. The value for `Cc1ccc(NC(=O)N(C)C)c(C(=O)OCC(=O)NC2CCCC2)c1` was 49.71%; that for `COCCC(=O)NCC1COc2cc(OC)ccc2C1` (stereo not drawn) was -26.75%; that for `Nc1nnc(C2CC(=O)N(c3ccccc3)C2)s1` (stereo not drawn) was 74.36%. The value for `Cc1nccc([C@@H]2C[C@H]3CN(S(=O)(=O)c4ccccc4)C[C@H]3O2)n1` was 32.41%; that for `O=C(Cn1nc2c(cc1=O)CCCC2)NC(C(=O)O)c1ccccc1` (stereo not drawn) was 25.23%. The value for `CC(OCC(F)(F)F)C(=O)NCCN(C)C` (stereo not drawn) was -6.73%; that for `CCC(C)NC(=O)NCc1cc2n(n1)CCCN(C1CCCCC1)C2` (stereo not drawn) was -15.12%; that for `COc1ccccc1CN(Cc1cccnc1)Cc1c[nH]c(C)n1` was 55.29%. As for `COc1ccc(CNC(=O)N2CCCC(Nc3ccccc3)C2)cn1` (stereo not drawn), the INHIBITION came to 17.48%. The value for `CCc1nc(C2CCCN(C(=O)CCn3ccccc3=O)C2)no1` (stereo not drawn) was 54.92%; that for `Cc1ccc(C)c(OCc2cc(C(=O)N(C)CC(O)CO)no2)c1` (stereo not drawn) was -10.86%. The figure for `COc1ccc(C(=O)N2CCOc3ccncc32)cc1` is -21.39%. As to `CCc1oc(C(=O)NC(C)c2ncn[nH]2)cc1CN1CCCC1` (stereo not drawn), the INHIBITION came to 38.24%.

`NCc1cn(CC2CCCN(C(=O)NCc3ccc(Cl)cc3)C2)nn1` (stereo not drawn): the INHIBITION is 62.51%. The value for `Cc1cnccc1N1CCN(C(=O)C2CC3(CCNCC3)CN2)CC1` (stereo not drawn) was -28.32%; that for `COc1ccc(CC(=O)N2CCCC(Cn3cc(CN)nn3)C2)cc1` (stereo not drawn) was 12.43%. Take `CCN1CCOC(CNCc2cccc(OCc3ccccn3)c2)C1` (stereo not drawn): the INHIBITION was determined as 3.06%. The value for `O=S1(=O)CCN2C(=N1)Oc1ccc(Cl)cc12` was 22.96%; that for `CC(C)(C)c1ccc2c(c1)CCN2C(=O)c1ccc(=O)[nH]n1` was -6.69%. The figure for `CCOCCC(=O)N1CCc2cccc(S(=O)(=O)N3CCOCC3)c2C1` is 23.82%; for `CCC(C)NC(=O)CN1CCC2(CC1)OCCO2` (stereo not drawn) it is 34.18%. Take `CN(C)c1ccc(CCNC(=O)NCc2ccc(N(C)C)nc2)cc1`: the INHIBITION was -18.67%. The figure for `O=S(=O)(NCc1ccccc1)Nc1ccc(-n2cncn2)cc1` is 4.12%; for `CC(C)c1cncnc1N1CC[C@H](N2CCOCC2)[C@H](CCCO)C1` it is 68.36%; for `CC(=O)N1CCC(c2nccnc2-c2ccc(C(=O)O)cc2)CC1` it is 51.57%. `CCCc1n[nH]c(C2CN(Cc3nnc(C4CC4)n3C)CCO2)n1` (stereo not drawn): the INHIBITION is given as 30.05%. Take `CC(c1cccc(O)c1)N(C)S(N)(=O)=O` (stereo not drawn): the INHIBITION is reported as -21.47%. The figure for `Cc1cc(C(=O)N(CC(C)C)CC(O)c2ccc(F)cc2)[nH]n1` (stereo not drawn) is 51.96%. The figure for `Cc1ccc(C(=O)N(Cc2ccc(F)cc2)C2CC2)c(=O)[nH]1` is 27.33%; for `CN(CC(=O)NCC(F)(F)F)C(=O)c1ccc(C(=O)OC(C)(C)C)cc1` it is -16.4%. The figure for `Cc1cnn(CC2CCCN2C(=O)c2cc3ccccc3[nH]2)c1` (stereo not drawn) is -20.11%. As for `CC1CN(Cc2cccnc2)CCN1c1ccc2nncn2n1` (stereo not drawn), the INHIBITION was determined as -68.26%. The value for `CCn1ccnc1CN1CCN(Cc2cccc(C#N)c2)CC1` was -49.45%; that for `CC(C)Nc1cccc(CNC(=O)N2CCC(N3CC=CC3)C2)c1` (stereo not drawn) was 58.34%; that for `COC(C)(C)CNC(=O)N1CCCC1c1c(C)n[nH]c1C` (stereo not drawn) was 22.83%.

Regarding `CN(CC(=O)Nc1ccccc1C(=O)NC1CC1)Cc1ccccc1Cl`, the INHIBITION was found to be 19.66%. The figure for `CN1CCN(C(=O)N2CCCC2)Cc2cccnc21` is 52.3%; for `COCC(=O)N(CCC(=O)OC)CC1CCCO1` (stereo not drawn) it is 10.4%; for `CCN(CC)c1ncc2c(c1C(=O)O)CCN(C1CCOC1)C2` (stereo not drawn) it is 24.51%. The value for `Cn1cccc1C(=O)N1CCC2(CCN2c2ncccn2)C1` (stereo not drawn) was 27.42%; that for `CC(C)Cn1cc(C(=O)NC2CCS(=O)(=O)C2)c2ccccc2c1=O` (stereo not drawn) was -70.1%; that for `CCn1cnnc1CNC(=O)N(C)Cc1c(F)cccc1Cl` was -17.88%. The figure for `CC(C)N(C)C(=O)C1CCC(=O)N(CCc2cccc(F)c2)C1` (stereo not drawn) is 68.39%; for `NCc1cn(CC2CCCN(C(=O)NCCc3ccc(F)cc3)C2)nn1` (stereo not drawn) it is 62.51%.

As for `CNC(=O)Nc1cc(-c2ccccc2C)nn1CCO`, the INHIBITION was -3.51%. The figure for `CN(Cc1ccccc1CN1CCCC1)C(=O)c1c(O)cccc1O` is 54.29%; for `CN(CCc1ccccn1)C(=O)c1cccs1` it is 24.64%. The figure for `O=C(c1ccc[nH]1)N1CCN(C(c2ccccc2)C(F)(F)F)CC1` (stereo not drawn) is 11.88%; for `COC1CCN(C(=O)COC(C)=O)CC(=O)N(C)c2ccccc21` (stereo not drawn) it is -46.46%. The value for `O=C(c1cnccn1)N1CCCC(Cc2cncc3ccccc23)C1` (stereo not drawn) was 99.92%; that for `Cc1ccc(CN2C[C@@H]3CCN(Cc4cccnc4)C(=O)[C@H]3C2)s1` was 41.38%. Consider `CC(C)NC(=O)c1nc(Cn2c(C(F)(F)F)nc3ccccc32)no1`, for which the INHIBITION is 37.53%.

Consider `CCNC(=O)NCCCn1nc2ccccn2c1=O`, for which the INHIBITION is on record as -53.4%. Consider `CC(=O)N(Cc1noc(C)n1)C1CCN(Cc2ccccc2C#N)C1` (stereo not drawn), for which the INHIBITION was -21.31%. Take `CNC(=O)CS(=O)(=O)NC1CCC(C)CC1` (stereo not drawn): the INHIBITION is 7.46%. The value for `Cc1ccc2[nH]c([C@H]3CCN(CC4CCCCC4)C3)nc2c1` was 63.89%. The figure for `COCCNC(=O)N1CCN(C(C)C(=O)NC(C)C)CC1` (stereo not drawn) is 21.22%; for `CC(C)COCc1cncc2c1CCN(Cc1cnn(C)c1)C2` it is -40.42%; for `CC(C)N1CC(C(=O)NCc2ccnc(-n3cccn3)c2)CC1=O` (stereo not drawn) it is -47.05%. The figure for `O=C(c1ccc2nncn2c1)N1CCCCC1Cn1cccn1` (stereo not drawn) is 39.47%; for `COc1cc(OC)c(C2CC(=O)Oc3cc(C)[nH]c(=O)c32)c(OC)c1` (stereo not drawn) it is 14.96%; for `Cc1noc(C(C)N(C)CC(=O)NCCc2ccc(Cl)cc2)n1` (stereo not drawn) it is 11.8%.

Consider `CC(=O)NCC1CCC2(CCN(c3ncnc4oc(C)nc34)CC2)O1` (stereo not drawn), for which the INHIBITION turned out to be -7.91%.

As for `CC(C)NC(=O)c1nc(Cn2c(C(F)F)nc3ccccc32)no1`, the INHIBITION was 51.42%. As to `COc1ccc(CN2CCN(CC3CC3)[C@@H]3CS(=O)(=O)C[C@@H]32)cc1O`, the INHIBITION is 7.93%. The figure for `CNC(=O)[C@@H]1C[C@H](N)CN1S(=O)(=O)c1cc(Cl)cc(Cl)c1O` is 92.61%; for `Cc1ccsc1C(=O)N(C)Cc1ccncc1` it is -32.02%; for `CCOc1ccc2[nH]c(=O)c(CN3CCN(S(N)(=O)=O)CC3)cc2c1` it is 43.05%.

As for `CC1CN(Cc2nccn2C)CCN1c1ccc2nncn2n1` (stereo not drawn), the INHIBITION is 3.9%. The value for `Cn1nccc1CCC(=O)N1CCCC(Cc2cccnc2)C1` (stereo not drawn) was -24.85%. For the compound `Cc1cc(CN(C)C(=O)NCc2ccccn2)no1`, the INHIBITION amounted to 26.62%. As for `CC1CN(Cc2cnn(C)c2)CCN1c1ccc2nncn2n1` (stereo not drawn), the INHIBITION came to 62.13%. With `COCCNC(=O)[C@H]1C[C@@H]2CCN(CCc3ccccc3)C[C@H]2O1`, the INHIBITION is given as -56.44%. The value for `CC(C)c1nc(C2CCCN(C(=O)c3ccc4[nH]cnc4c3)C2)no1` (stereo not drawn) was 33.91%.

On to `N#CCCn1nc(C(F)(F)F)c2c1CCCC2`, for which the INHIBITION is on record as 17.01%. `COCC1CN(Cc2cccnc2)Cc2nnn(CC3CC3)c21` (stereo not drawn): the INHIBITION is given as -94.44%. `COCCSCC(=O)NCc1ccc(N(C)C)cc1`: the INHIBITION is 47.04%. Turning to `O=C(N1CCCC1)N1CCOCC2(C1)CN(c1ccccc1)C(=O)CO2` (stereo not drawn), the INHIBITION was found to be 56.38%. The value for `CS(=O)(=O)c1cn[nH]c1C1CCCN1C(=O)c1cccnc1` (stereo not drawn) was 10.3%.

With `CCN1CCN(C2CCN(Cc3cc(C)on3)CC2)C1=O`, the INHIBITION came to -14.11%. The figure for `Cn1cc(N2CCN(c3ccc(C#N)cc3F)CC2=O)cn1` is 53.98%; for `CCN1C[C@@H]2CN(C(=O)c3cccn3C)C[C@@H]2C1=O` it is 17.05%; for `c1cc(-c2nn3c(CN4CCOCC4)nnc3s2)ccn1` it is 2.88%. As for `Cn1nc(C(=O)N2CCOCC2)cc1C(=O)Nc1ncc(Cl)cc1Cl`, the INHIBITION came to -47.52%.

`CN(C)c1ccc(CNC(=O)NCCc2ccccn2)cn1`: the INHIBITION stood at 11.2%.

As for `CCN(C(=O)c1cccc2c1OCO2)c1ccccc1`, the INHIBITION is reported as -0.15%.

With `Cn1ccnc1CN1CCCC2(CCN(CC3CCCO3)CC2)C1` (stereo not drawn), the INHIBITION is 26.46%. On to `CN1CCN(C2COC3(CCN(c4ccc(C#N)cc4)CC3)C2)CC1` (stereo not drawn), for which the INHIBITION turned out to be 54.5%. The value for `CCN1C[C@H]2CCN(C(=O)Cc3cccc(OC)c3)CC[C@H]2S1(=O)=O` was -8.72%. The figure for `COC(=O)C(C)Sc1nnnn1C1CCOCC1` (stereo not drawn) is -53.55%; for `CC(C)CN1CCN(C(=O)Nc2cc(C(F)(F)F)c[nH]c2=O)CC1` it is 54.85%; for `CCN1CCOC(CNCc2ccc(OCc3ccccn3)cc2)C1` (stereo not drawn) it is 50.75%.

As to `CC(C)[C@H]1CN(c2cnccn2)C[C@@H]1NC(=O)C1(C#N)CCOCC1`, the INHIBITION is recorded as 2.3%. The value for `CC(=O)N1CCN(C(=O)NC(C)Cn2ccnc2)CC1` (stereo not drawn) was 14.47%. The figure for `CS(=O)(=O)N1C[C@H](C(=O)Nc2cccnc2)[C@@H]2CCO[C@@H]2C1` is 51.27%. The value for `O=C(c1ccoc1)N(Cc1ccncc1)C1CC1` was -37.38%; that for `Cc1nn(C)c(C)c1CCC(=O)NCC1(C(N)=O)CCOCC1` was 25.73%. Take `CC(NC(=O)c1ccc(Cl)cc1)c1nnc(SCC(N)=O)n1C` (stereo not drawn): the INHIBITION was 14.46%.

Take `CCCC(=O)NCc1cc(Br)c(OC)c(OC)c1`: the INHIBITION is listed as 0.63%. The value for `CCCNC(=O)c1cn(C(C)(C)C)c2ncccc12` was 12.87%.

In the case of `COCCN1CCC2(CC1)CN(CCn1cccn1)C(=O)CO2`, the INHIBITION stood at 20.2%. The value for `O=C(c1cnc(COc2ccccc2)nc1O)N1CCC(F)(F)CC1` was 10.91%.
